High-throughput results: PubChem BioAssay, several laboratories
The list is not random: actives were taken first. Their share in the collection is about 4%.
Mtb UGM inh: inhibitors of M. tuberculosis UDP-galactopyranose mutase; P9WIQ1; purified UGM, fluorescence polarization probe displacement; inhibition, % at 10 µM; 320,000 compounds, 0.06% hits; in the data active = inhibition above about 10%, passing the limit was not always enough
Rv3671c inh: inhibitors of M. tuberculosis serine protease Rv3671c. 320,000 compounds, 0.048% hits. inhibition, % at 5.96 µM. P9WHR9. AID 2606; in the data active = inhibition above about 38%;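 also: extracellular domain of Rv3671c used as enzyme; 0% = enzyme with DMSO and 100% = no enzyme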
Target sequence (P9WHR9 whole entry, looked up, the tested form may be a part): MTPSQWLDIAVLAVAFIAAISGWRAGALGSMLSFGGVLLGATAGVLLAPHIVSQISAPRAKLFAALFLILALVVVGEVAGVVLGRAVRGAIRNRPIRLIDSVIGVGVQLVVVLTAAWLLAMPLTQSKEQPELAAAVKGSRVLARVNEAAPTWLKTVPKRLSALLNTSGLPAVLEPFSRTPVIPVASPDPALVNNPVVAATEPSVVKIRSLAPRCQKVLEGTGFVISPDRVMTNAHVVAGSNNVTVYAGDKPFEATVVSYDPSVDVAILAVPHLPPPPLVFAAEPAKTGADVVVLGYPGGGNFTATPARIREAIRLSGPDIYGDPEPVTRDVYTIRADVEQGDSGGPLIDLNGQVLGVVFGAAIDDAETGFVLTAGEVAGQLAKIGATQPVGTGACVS
Mtb betalactam: beta-lactam sensitization of Mtb H37Rv | M. tuberculosis H37Rv growth with meropenem, percent inhibition | inhibition, % at 25 µM | 330,000 compounds, 0.27% hits | AID 434955;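 also: growth measured after seven days incubation then overnight dye step; 0% = bacteria only wells and 100% = bacteria with antibiotic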
RecA intein inh: blocks M. tuberculosis RecA intein splicing. P9WHJ3. cell-free RecA intein splicing, fluorescence. inhibition, % (concentration not given with the values). 290,000 compounds, 0.75% hits. AID 2221; in the data active = inhibition above about 30%;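 also: 0% = vehicle wells and 100% = reference inhibitor control wells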
GDH-TPI counter: inhibits GDH-TPI coupling enzymes, artifact for Mtb FBA screen; GDH-TPI coupled enzyme counterscreen, NADH absorbance; inhibition, % at 4.8 µM; 360,000 compounds, 1.2% hits; AID 588335; in the data active = inhibition above about 30%;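 also: 0% = DMSO wells and 100% = wells lacking the enzyme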
FBA Mtb inh: inhibitors of M. tuberculosis fructose-bisphosphate aldolase; purified M. tuberculosis FBA, fluorescence read-out; inhibition, % at 1 µM; 360,000 compounds, 2.3% hits; AID 588726; in the data active = inhibition above about 27%;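 also: 0% = vehicle and 100% = reference inhibitor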
GFP chromo cs: counter-screen: blocks GFP chromophore formation | shares compounds with RecA intein inh | cell-free GFP chromophore formation, fluorescence | EC50, µM | 2,100 compounds, 83% hits | AID 434968
* marks the source's active call; other numbers are inactive results; x = no result shown. Unless noted, no rule for the calls is given here.

SMILES	Mtb UGM inh	Rv3671c inh	Mtb betalactam	RecA intein inh	GDH-TPI counter	FBA Mtb inh	GFP chromo cs
O=c1[nH]c(Nc2ccccc2Cl)cc2ccccc12	0.9	-74.7	-8.6	86.0*	1.3	21.8	16.4*
COc1ccc(C(=O)c2c(C(F)(F)F)oc3c2C(=O)c2ccccc2C3=O)cc1	0.7	-64.7	67.5	86.8*	7.6	0.2	0.132*
CCC(CNc1cc(OC)cc2cccnc12)NC1CCCCC1 (stereo unspecified)	5.4	21.1	7.1	67.2*	13.0	-0.6	24.6*
O=C(NCC(F)(F)F)c1ccc(S(=O)(=O)N2CCN(C(=O)C3CCCO3)CC2)cc1 (stereo unspecified)	3.1	6.1	-3.9	x	-3.6	-3.2	x
Cc1ccc(CNC(=O)C2CCC(=O)N(Cc3ccccc3F)C2)s1 (stereo unspecified)	0.5	3.7	10.1	-1.2	6.6	4.8	x
Cn1c(N)c(-c2ccccc2)c2ccc([N+](=O)[O-])cc2c1=O	2.0	-8.3	-1.9	-0.8	-0.4	-12.0	x
O=C(Nc1cccc(OC(=O)c2ccco2)c1)c1ccco1	1.0	1.2	91.3	33.3*	-3.1	-0.9	>38
CCN(CC(=O)Nc1cc(Cl)ccc1C)C(=O)c1nc2nc(C)cc(C)n2n1	-1.0	-4.8	-0.1	x	4.6	3.4	x
CCN(CC)CCN(C(=O)c1ccc2c(c1)CCCC2)c1nc2c(C)cccc2s1	1.4	-1.7	1.7	12.4	2.1	-1.6	x
CC(C)NC(=S)NC1(C)CCS(=O)(=O)C1 (stereo unspecified)	1.6	5.1	-5.5	47.6*	4.5	3.1	>38
CCOC(=O)c1c(NC(=O)/C=C/C(=O)O)sc(C)c1-c1ccc(F)cc1	0.3	-16.1	-3.0	60.2*	14.7	1.9	33.6*
CCn1c2ccccc2c2cc(C3C(C#N)=C(N)Oc4n[nH]c(COC)c43)ccc21 (stereo unspecified)	0.8	-4.7	5.8	76.5*	11.9	2.6	10.1*
Cc1cccc2cc(C#N)c(NCCNS(=O)(=O)c3ccccc3)nc12	-4.5	-14.8	13.7	-9.7	-3.1	12.9	x
O=c1oc(C2(O)CCCCC2)cc2ccc(Br)cc12	0.3	13.9	-0.6	x	15.9	7.5	x
Cc1[nH]n(C)c(=O)c1C(=O)c1c(-c2ccccc2Cl)noc1C	2.8	3.8	0.6	74.3*	2.3	2.8	16.6*
O=C1CCCC2=C1C1(CCCC1)N=C(Nc1nc3cc(-c4ccccc4)ccc3o1)N2	x	x	x	x	5.2	0.8	x
CC(Oc1ccc2c3c(c(=O)oc2c1)CCCC3)C(=O)NCCCn1ccnc1 (stereo unspecified)	-0.8	-3.6	-0.3	2.9	16.2	24.6	x
O=C(NC(=S)NNC(=O)c1ccccc1O)c1ccco1	2.5	24.8	-2.4	36.3*	30.9*	5.2	>38
O=C(CCC(=O)N1CCOc2ccccc21)NCc1cccnc1	-3.6	-2.4	5.4	-2.1	-6.6	3.8	x
CCCCNC1C(CC)C(CCC)C(C#N)(C#N)C1(C#N)C#N (stereo unspecified)	4.2	0.9	67.6	76.1*	0.0	0.9	12.1*
COc1cccc(-c2[nH]nc3c2C(c2ccsc2)C(C#N)=C(N)O3)c1 (stereo unspecified)	-0.3	-37.1	-3.0	76.4*	5.1	0.4	7.72*
Nc1ccc(-c2nc3cc(N)ccc3s2)cc1	0.6	5.4	-5.4	-16.9	15.2	17.7	x
C=CCNC(=O)CN1C(=O)CSc2ccc(S(=O)(=O)N3CCOCC3)cc21	x	x	x	x	-13.3	-1.1	x
Cc1ccc2cc(C#N)c(NCCNC(=S)NCCCN(C)C)nc2c1C	1.0	-10.0	-2.5	-24.8	3.2	15.2	x
Cc1ccc(CNC(=O)C2CCN(C(=O)Nc3ccccc3)CC2)cc1	0.5	-4.7	-2.4	0.7	-14.6	-0.7	x
Cc1ccc(C(=O)NC(=S)NNS(=O)(=O)c2ccc(C)cc2)cc1	3.7	-3.5	-5.9	41.5*	-9.9	2.7	>38
COC(=O)CN1C(c2ccc(Cl)cc2)=Nc2ccc(Cl)cc2C1c1ccccc1 (stereo unspecified)	-0.9	-13.9	94.2	31.7*	4.5	-3.8	>38
CN(C)c1ccc(CNC(=O)C2(C)Cc3c(-c4cccc(C(F)(F)F)c4)ccnc3O2)cc1 (stereo unspecified)	x	x	x	x	2.5	-2.7	x
Cc1ccc(NC(=O)CSc2ncnc3ccccc23)cc1S(=O)(=O)N1CCCCCC1	x	-28.5	12.3	31.1*	13.6	-1.6	>38
Cc1cc(=O)oc2cc(OCC(=O)N3CCN(c4ccccc4)CC3)ccc12	1.5	3.1	-2.5	x	12.7	13.4	x
